# BAZ2B inh: BAZ2B (human) inhibition | AlphaScreen BAZ2B-H3K14Ac peptide displacement | Potency, µM (series often up to 114 µM), for inactives: top-dose activity change, negative = inhibition, hits mostly inhibitors | actives 4.4% (n = 360,000) | AID 504333; note: % is set by controls: 0 for no effect and ±100 for the full control effect; nearly all actives have a fitted effect of over 60% in size
#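 In this displacement format the biotinylated H3(5-23) peptide acetylated at Lys14 serves as ligand at 50 nM, with BAZ2B at 50 nM in PBS pH 7.4 containing 0.01% Tween-20. Donor and acceptor beads are 10 ug/mL final.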
# Sfp PPTase inh: Sfp phosphopantetheinyl transferase inhibition; Q9F4F7; AID 1490; Biochemical Sfp PPTase activity, qHTS; Potency, µM, without a hit: largest response in the series, negative = inhibition, usual class: inhibitors; actives 3.5% (n = 310,000);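 note: the enzyme is Sfp with the accession as filed and its product quenches rhodamine fluorescence; 0% = enzyme reaction without inhibitor and -100% = no enzyme wells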
#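 Sfp 15 nM + cpd, 15 min RT; start w/ rhodamine-CoA 5 uM, BHQ-2-YbbR 12.5 uM (final); 50 mM Hepes pH 7.6, 10 mM MgCl2, 0.01% NP-40, 0.01% BSA; read 525/598 nm at 0 and 30 min.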
# HP1b chromo inh: HP1-beta chromodomain-methylated histone interaction inhibition. P83916. AlphaScreen HP1-beta / biotin-H3K9me3 peptide binding. Potency, µM (top dose mostly 114 µM), inactives show at the top dose activity change, negative = inhibition, hits mostly inhibitors. actives 0.56% (n = 390,000); note: nearly all actives have a fitted effect of over 70% in size
#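 HP1-beta protein (50 nM final) preincubated 30 min at room temperature with biotinylated H3(1-18)K9me3 peptide (50 nM) in PBS pH 7.4, 0.01% Tween-20, then compound added for 30 min. AlphaScreen streptavidin donor/nickel chelate acceptor beads (10 ug/mL final), 30 min dark, luminescence read.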
# G9a block: blocks human histone lysine methyltransferase G9a | G9a H3K9 monomethylation, AlphaScreen, 2 h | actives 8.8% (n = 350,000) | Potency, µM (highest dose often 102 µM), for inactives: at the top dose activity, negative = inhibition, usual class: inhibitors | Q96KQ7; note: % is set by controls: 0 for no effect and ±100 for the full control effect; nearly all actives have a fitted effect of over 75% in size
#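 G9a (20 nM) was preincubated 15 min with compound, then reacted 2 h at room temperature with 500 nM biotin-H3K9 peptide and 20 µM SAM. Monomethyl-H3K9 detected by AlphaScreen using anti-H3K9me1 antibody.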
# TDP1 block: TDP1 (human) enzyme inhibition; Q9NUW8; recombinant TDP1, AlphaScreen DNA substrate cleavage; Potency, µM (doses to about 130 µM), without a hit: top-dose activity change, negative = inhibition, hits mostly inhibitors; actives 0.28% (n = 350,000); AID 485290; note: % is set by controls: 0 for no effect and ±100 for the full control effect; nearly all actives have a fitted effect of over 40% in size
#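 Here, a 5' biotin and 3' phosphotyrosine-FITC DNA oligonucleotide reports Tdp1 activity: intact substrate bridges AlphaScreen beads, while cleavage leaves a 3' phosphate and drops signal. All incubations at room temperature.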
# JMJD2A Tudor: JMJD2A Tudor domain (human) inhibition; O75164; Potency, µM (series often up to 114 µM), inactives show at the highest dose activity change, negative = inhibition, usual class: inhibitors; AlphaScreen JMJD2A-Tudor / H3K4me3 peptide binding; actives 4.4% (n = 390,000); note: % is set by controls: 0 for no effect and ±100 for the full control effect; nearly all actives have a fitted effect of over 50% in size
# Active calls of the source: *; ? = inconclusive; / = no result given; [ ] = dose if it differs, or a comment. Most compounds without a hit are left out; they make up all but 12% or so of the library. Calls come from the whole dose curve; as a rule, active = well fitted curve in the direction sought with a large enough effect; inconclusive = small, poorly fitted or top-dose-only effect, or another doubt; inactive = no such curve, though single readings can be large; an effect the other way counts as inactive or inconclusive. Potency is the fitted concentration of half-maximal effect.
SMILES,BAZ2B inh,Sfp PPTase inh,HP1b chromo inh,G9a block,TDP1 block,JMJD2A Tudor
Cc1cc(C)c(S(=O)(=O)ON2C(=O)c3ccccc3C2=O)cc1C,?,20µM*,?,/,0%,56µM*
C/C(=C\C(=S)Nc1ccccc1)Nc1ccccc1,?,-9%,-2%,-10%[59 µM],5%,-33%
COc1cc2cc(CNc3ccccc3)c(=O)n(CC(=O)Nc3ccc(C)c(Cl)c3)c2cc1OC,-7%,/,-6%,-45%[59 µM],6%,-29%
CC(NC(=O)/C(=C\c1cccc([N+](=O)[O-])c1)NC(=O)c1ccco1)C(=O)O (configuration not stated),?,79µM*,34%,28%[0.501 µM],6%,-17%
CCOC(=O)C1=C(C)NC(=S)NC1c1ccc(OCC(=O)N2CCCCCC2)cc1 (configuration not stated),-1%,2%,39%,8%,2%,-10%[57.1 µM]
NS(=O)(=O)c1ccc2c(c1)C(=NO)c1cc(S(N)(=O)=O)ccc1-2,-4%,-2%,42%,?,/,-3%
O=C(CSc1nc2c(sc3ccccc32)c(=O)n1CCCN1CCCC1)NCC1CCCO1 (configuration not stated),-1%,-19%,26%,56µM*,-5%,3%
CCN(CC)c1ccc(NC(=O)c2cccc(OC)c2)c(C)c1,?,-4%,-18%,?,2%,?
Cc1c(C(=O)O)sc(S(=O)(=O)N2CCN(C(=O)Cc3ccccc3Cl)CC2)c1C(=O)O,-19%,/,9%,13%[2.33 µM],-1%[56.1 µM],-26%
CCOc1ccc(NC(=S)NCc2ccc3[nH]c(C)cc3c2)cc1,/,-13%,-15%,?,9%,50µM*
CC#C[C@]1(O)CC[C@H]2[C@@H]3CCC4=CC(=O)CCC4=C3[C@H](c3ccc(N(C)C)cc3)C[C@@]21C,/,-8%,/,/,21%,/
Cc1ccccc1NC(=O)CSc1nnc(-c2ccoc2C)n1CCc1ccccc1,?,-15%,19%,79µM*,-1%,-19%
c1coc(CNc2ncnc3c2[nH]c2ccccc23)c1,/,/,-3%,/,3%,?
Cc1ccc(-c2ccc(CCC(=O)O)n2-c2ccc(C)c(Cl)c2)cc1,?,/,-19%,13µM*,/,?
COCCNC(=S)N1CCN(c2nc(-c3ccc(Cl)cc3)cs2)CC1,-31%,7%,6%,?,/,32µM*
Cc1[nH]c2ccccc2c1C(C#N)(C#N)C1C(=O)c2ccccc2C1=O,7.9µM*,?,11µM*,-111%[12.7 µM],11%,13µM*
O=C(N/N=C/c1ccc(O)c(O)c1)NC12CC3CC(CC(C3)C1)C2,?,-18%,-11%,12%[2.33 µM],/,?
COc1ccc(/C=C2\SC(=S)N(CC(=O)OCC(=O)Nc3ccc(C)cc3Cl)C2=O)cc1,-26%,-24%,5%,14µM*,/,?
CCOc1ccccc1N1CCN(c2nc(N)c(C#N)c(CC#N)c2C#N)CC1,?,16µM*,6%,?,11%,-30%
CCOC(=O)C1=C(C)N=c2s/c(=C/c3cccc([N+](=O)[O-])c3O)c(=O)n2C1c1cc(OC)c(OC)c(OC)c1 (configuration not stated),7.9µM*,56µM*,16µM*,2.2µM*,/,14µM*
CN(Cc1cccnc1)C(=O)CC1C(=O)NCCN1Cc1ccc(-c2ccccc2)cc1 (configuration not stated),/,-9%,23%,50µM*,8%,-24%
O=C(NC(=S)Nc1cccc(C(F)(F)F)c1)c1ccc2nonc2c1,?,?,?,45µM*,5%,?

# Screens: PubChem, National Center for Advancing Translational Sciences (NCATS)
